According to PubChem BioAssay (NCI):
Several values for one entry are separate records, joined by “and”; a condition that tells them apart may be missing. Equal values may be shown once. Compounds without any hit were thinned out: in the full panel of roughly 83,000, 20% have a hit.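 Single-concentration screen, 48 h exposure, 96-well plates. Endpoint: percent growth. Below 10 = active.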 Activity calls are given as the source filed them.

How the values were obtained:
Experiment in all cases: NCI-60 one-dose screen, 48 h (100 = growth as untreated, 0 = no growth, -100 = all killed)
[1] = tested on: SR leukemia; conditions: 10 µM unless noted
[2] = tested on: OVCAR-5 ovarian
[3] = tested on: OVCAR-4 ovarian
[4] = tested on: SK-OV-3 ovarian
[5] = tested on: IGROV1 ovarian
[6] = tested on: HS 578T breast
[7] = tested on: T-47D breast
[8] = tested on: SW-620 colon
[9] = tested on: MCF7 breast
[10] = tested on: HCT-116 colon
[11] = tested on: HCC-2998 colon
[12] = tested on: MDA-MB-468 breast
[13] = tested on: RPMI-8226 leukemia
[14] = tested on: OVCAR-8 ovarian
[15] = tested on: NCI/ADR-RES ovarian
[16] = tested on: BT-549 breast
[17] = tested on: MDA-MB-435 melanoma
[18] = tested on: KM12 colon
[19] = tested on: OVCAR-3 ovarian

Measured: growth

Cc1cc(N=C(N)c2ccccc2)ccc1OCCCCCCCCn1ccnc1
active: [1] 0.698% | [2]; 10 µM unless noted 1.47% | [5]; 10 µM unless noted 6.54% | [9]; 10 µM unless noted -4.6% | [11]; 10 µM unless noted -32.6% | [12]; 10 µM unless noted 2.88%
inactive: [3]; 10 µM unless noted 37.5% | [4]; 10 µM unless noted 16.7% | [6]; 10 µM unless noted 13.6% | [7]; 10 µM unless noted 26.4% | [8]; 10 µM unless noted 20% | [10]; 10 µM unless noted 11.4%

Nc1cccc(-n2c(COc3ccc(I)cc3)nc3ccccc32)c1
inactive: [1] 64.7% and 101% | [13]; 10 µM unless noted 68.9% and 104% | [14]; 10 µM unless noted 93.4% and 106% | [2]; 10 µM unless noted 88.6% and 105% | [3]; 10 µM unless noted 66.2% and 105% | [4]; 10 µM unless noted 64.7% and 102% | [5]; 10 µM unless noted 46.8% and 107% | [6]; 10 µM unless noted 63.2% and 110% | [15]; 10 µM unless noted 74.3% and 102% | [7]; 10 µM unless noted 54.6% and 99.2% | [16]; 10 µM unless noted 92.6% and 99.7% | [17]; 10 µM unless noted 95.9% and 99.7% | [8]; 10 µM unless noted 86.3% and 104% | [9]; 10 µM unless noted 67.9% and 98.9% | [10]; 10 µM unless noted 76% and 102% | [11]; 10 µM unless noted 118% and 113% | [18]; 10 µM unless noted 87.9% and 99.6% | [12]; 10 µM unless noted 72.2% and 102%

O=C1NC(=NC23CC4CC(CC(C4)C2)C3)N/C1=C\c1ccc2ncccc2c1
active: [13]; 10 µM unless noted -31.1% | [14]; 10 µM unless noted 5.28% | [3]; 10 µM unless noted -14.4% | [4]; 10 µM unless noted -57.4% | [5]; 10 µM unless noted 8.97% | [19]; 10 µM unless noted -55.3% | [6]; 10 µM unless noted -15.3% | [15]; 10 µM unless noted -28.7% | [17]; 10 µM unless noted -22.6% | [8]; 10 µM unless noted 1.21% | [9]; 10 µM unless noted -11.4% | [10]; 10 µM unless noted 3.24%
inactive: [2]; 10 µM unless noted 45.7% | [7]; 10 µM unless noted 22.5% | [16]; 10 µM unless noted 16.2% | [11]; 10 µM unless noted 22.7% | [18]; 10 µM unless noted 24.3% | [12]; 10 µM unless noted 19.4%

CS(=O)(=O)c1ccc(-n2nc(C(=O)NCc3ccccc3)cc2-c2ccc(Cl)cc2)cc1
inactive: [1] 76.7% | [13]; 10 µM unless noted 56.8% | [14]; 10 µM unless noted 89.9% | [2]; 10 µM unless noted 105% | [3]; 10 µM unless noted 71% | [4]; 10 µM unless noted 104% | [5]; 10 µM unless noted 95.9% | [6]; 10 µM unless noted 110% | [15]; 10 µM unless noted 83.9% | [7]; 10 µM unless noted 66.6% | [16]; 10 µM unless noted 143% | [17]; 10 µM unless noted 91.7% | [8]; 10 µM unless noted 99.8% | [9]; 10 µM unless noted 70.1% | [10]; 10 µM unless noted 69.6% | [11]; 10 µM unless noted 99.4% | [18]; 10 µM unless noted 89.2% | [12]; 10 µM unless noted 86.7%

CC/C(=C(\c1ccc(O)cc1)c1ccc(OCCN(C)C(=O)CCOCCNC(=O)c2ccc3c(c2)CN([C@@H]2CCC(=O)NC2=O)C3=O)cc1)c1ccccc1
active: [16]; 1 µM 9.93% | [12]; 10 µM 5.97%
inactive: [13]; 1 µM 99.1% | [13]; 10 µM 93.9% | [14]; 1 µM 103% | [14]; 10 µM 77.6% | [2]; 1 µM 93.4% | [2]; 10 µM 79.5% | [3]; 1 µM 109% | [3]; 10 µM 96.1% | [4]; 1 µM 82.7% | [4]; 10 µM 87.9% | [5]; 1 µM 70.4% | [5]; 10 µM 53.6% | [19]; 1 µM 93.7% | [19]; 10 µM 105% | [6]; 1 µM 75.9% | [6]; 10 µM 69.3% | [15]; 1 µM 106% | [15]; 10 µM 102% | [7]; 1 µM 38.3% | [7]; 10 µM 50.4% | [16]; 10 µM 39.3% | [17]; 1 µM 100% | [17]; 10 µM 95.4% | [8]; 1 µM 87% | [8]; 10 µM 83.6% | [9]; 1 µM 27.9% | [9]; 10 µM 24% | [10]; 1 µM 92.7% | [10]; 10 µM 94.8% | [11]; 1 µM 99% | [11]; 10 µM 103% | [18]; 1 µM 102% | [18]; 10 µM 103% | [12]; 1 µM 25.6%

CCOC(=O)/C(F)=C/C1CC1C1CCN(C(=O)OC(C)(C)C)CC1 (configuration not stated)
inactive: [1] 89.6% | [13]; 10 µM unless noted 102% | [14]; 10 µM unless noted 103% | [2]; 10 µM unless noted 111% | [3]; 10 µM unless noted 94.8% | [4]; 10 µM unless noted 110% | [5]; 10 µM unless noted 106% | [6]; 10 µM unless noted 110% | [15]; 10 µM unless noted 100% | [7]; 10 µM unless noted 74.6% | [16]; 10 µM unless noted 125% | [17]; 10 µM unless noted 105% | [8]; 10 µM unless noted 101% | [9]; 10 µM unless noted 83.9% | [10]; 10 µM unless noted 99.1% | [11]; 10 µM unless noted 111% | [18]; 10 µM unless noted 102% | [12]; 10 µM unless noted 94.8%

CN(C)c1nc(NCCNS(=O)(=O)c2ccc(C(=O)/C=C/c3ccc(Cl)cc3)cc2)nc(N2CCOCC2)n1
active: [1] -12.8% | [13]; 10 µM unless noted -22.8% | [5]; 10 µM unless noted -71.2% | [17]; 10 µM unless noted -53.6% | [8]; 10 µM unless noted -66.9% | [9]; 10 µM unless noted -67% | [10]; 10 µM unless noted -95.5% | [11]; 10 µM unless noted -94.4% | [18]; 10 µM unless noted -76.9% | [12]; 10 µM unless noted -83.2%
inactive: [14]; 10 µM unless noted 12.8% | [2]; 10 µM unless noted 55.4% | [3]; 10 µM unless noted 60% | [4]; 10 µM unless noted 73.9% | [6]; 10 µM unless noted 62% | [15]; 10 µM unless noted 25.5% | [7]; 10 µM unless noted 10.3%
